Drawing on the supplement of paper PMC10681739, this text covers RUNX1 binding intensity and ETS1 binding intensity for 20 sequences.
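Throughout, for RUNX1 binding intensity (PBM fluorescence), RUNX1 alone: Full-length recombinant human RUNX1 bound to double-stranded 36-bp genomic probes on a high-density microarray, scored as Alexa488 fluorescence per spot via anti-RUNX1 antibody, median of four replicate spots.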

RUNX1, sequence (Q01196 whole entry): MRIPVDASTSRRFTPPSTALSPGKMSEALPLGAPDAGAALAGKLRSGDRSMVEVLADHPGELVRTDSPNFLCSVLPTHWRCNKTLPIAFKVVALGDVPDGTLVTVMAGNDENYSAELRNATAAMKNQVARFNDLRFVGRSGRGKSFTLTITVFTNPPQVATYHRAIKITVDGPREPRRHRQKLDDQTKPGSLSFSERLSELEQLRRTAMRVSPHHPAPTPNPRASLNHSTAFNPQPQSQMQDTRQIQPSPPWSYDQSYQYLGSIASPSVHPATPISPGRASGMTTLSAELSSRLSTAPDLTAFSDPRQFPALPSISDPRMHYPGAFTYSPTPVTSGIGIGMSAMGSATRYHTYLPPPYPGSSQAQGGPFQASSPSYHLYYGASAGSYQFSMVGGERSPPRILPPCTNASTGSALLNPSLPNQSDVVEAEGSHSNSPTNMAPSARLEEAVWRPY

The first experiment has as its target RUNX1 (UniProt Q01196). Put plainly: RUNX1 binding intensity (PBM fluorescence), RUNX1 alone (arbitrary fluorescence units); higher = stronger binding. As to conditions: RUNX1 concentration 2 nM; ETS1 concentration 0 nM. As to the method:
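Cooperative gcPBM on 36-bp genomic probes with neighbouring ETS1 and RUNX1 sites. Recombinant human RUNX1 (2 nM) was incubated alone or with ETS1 (25 nM) and detected with anti-RUNX1 antibody plus Alexa488 secondary. Values are medians over 4 replicate spots; the RUNX1+ETS1 data were normalised to the RUNX1-only data. The probes sit in constant array flanks that are not printed.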
Sequence GAAGCGCTGGGCGGAAGTGGCTGTGGCTTTGCCCTT displayed an RUNX1 binding intensity of 735. On the same count and under the same terms, under GGCGGAAGCTGCCGCTGCCTTGCGCCCCCACACACG stands 818; under GCAGGGGCCCATTTCCTGCCACAAGCCCACACAGGA, 749. For GCAGAACCAGAAACAGGATGTGGGTTCCCCTTTAAG, the RUNX1 binding intensity was 826.

For the next experiment, the target named is T1, ETS1 (UniProt P14921).
T1 sequence: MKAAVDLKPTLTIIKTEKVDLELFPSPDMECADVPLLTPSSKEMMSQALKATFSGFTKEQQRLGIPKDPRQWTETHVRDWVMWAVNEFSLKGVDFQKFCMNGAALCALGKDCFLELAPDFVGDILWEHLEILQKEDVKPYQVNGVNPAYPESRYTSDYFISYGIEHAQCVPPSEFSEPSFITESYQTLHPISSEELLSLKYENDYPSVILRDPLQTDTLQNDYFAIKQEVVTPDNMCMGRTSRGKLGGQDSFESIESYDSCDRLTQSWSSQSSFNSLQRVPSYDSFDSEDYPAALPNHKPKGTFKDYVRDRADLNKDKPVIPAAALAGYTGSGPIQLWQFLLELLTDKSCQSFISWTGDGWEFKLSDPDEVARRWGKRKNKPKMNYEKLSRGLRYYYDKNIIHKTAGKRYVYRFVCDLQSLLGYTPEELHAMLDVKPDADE
Put plainly: ETS1 binding intensity (PBM fluorescence) in presence of RUNX1, normalised to ETS1-only experiment (arbitrary fluorescence units); higher = stronger binding. The settings on record: ETS1 concentration 1 nM; RUNX1 concentration 25 nM.
CTGGCTACAGGAAAAACAAAGTCAAACCACAGCACT: the ETS1 binding intensity came out at 929.

With TTCTTAGCAGAGGAAGCTGTTTGCGGGGAAAAAGGG, the ETS1 binding intensity came to 2200.

Take CCAACACGGATACAAAAAATATCTCTCTACCACACT: the ETS1 binding intensity was determined as 531. On to GGTCTGGAGGATGTTTGCAGCTGCTGTGGGTGGTGG, for which the ETS1 binding intensity was found to be 530.

As to CTCTGAAGGAAGTGATGTTAGACGGCTGTGGGTGGT, the ETS1 binding intensity was found to be 785. The same measure, in the same setting: under CTAAGTGCTCTTCCTGCCAACCTGTGGGCGCCTGGC stands 686; under GAACACGGAAACACTGAGCTTTTACTTTGACCACAC, 440; under GGATGGCGGAAGAGGCGGCTGAGGCCGCAGGACGTG, 4800. Still for that read-out and setting: with TTTCCAGAGGATGTAGCTTCTGCGGGAGAGCTTCAA the figure was 584; with CAGGGAAGTTCGAACTGGGCGGGGCCCACCGCAGTT, 488.

As to CTTCCTTCCCTTCCTTCTGCTCCCTCCCACAGCCGC, the ETS1 binding intensity worked out at 436. Consider GAAGCGCTGGGCGGAAGTGGCTGTGGCTTTGCCCTT, for which the ETS1 binding intensity was found to be 14300. Same read-out and setting: with GGAGGAAGGCAGGAAAGAAAGAGGTGGTTTCGGCAC the figure was 762. Same read-out and setting: under TCACTCCTCTTCCTTCCTGCCACCCACAGGGTCAGC stands 378; under CTGTGGCCTAGAAGCTTCCTGCCGCAGCTCTGAGGA, 505. Regarding CTTCAGGGGTGGGGCTTCCTGCCGCAGAGCCGCCTT, the ETS1 binding intensity amounted to 557. For AGATGGTGTGGCCGGATGGGGACCACATTGAAGAGA, the ETS1 binding intensity amounted to 1240.
